Calls of active or inactive are those of the source. The calls were made as follows: active = hit-call score of the fitted dose curve at least 0.9, where 1 is the maximum; inactive = score below 0.9.
How the values were obtained:
[1] = ATG_M_32_CIS: Attagene CIS-FACTORIAL HepG2 Assay for M32 Transcription Factor (Internal Marker) (AID 2282949); details: HepG2 Attagene cis-factorial M32 reporter, mRNA; actives raise or lower the signal;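 also: background control marker of the multiplexed CIS panel rather than a real target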
Procedure, shortened: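 HepG2 human liver cells transiently transfected with cis-promoter-driven multiple reporter transcription units, dosed 24 h. Reporter mRNA quantified by RT-PCR, FAM-labelled primer extension, HpaI digest and capillary electrophoresis; bidirectional fit versus DMSO baseline.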

[2] = ATG_M_06_CIS: Attagene CIS-FACTORIAL HepG2 Assay for M06 Transcription Factor (Internal Marker) (AID 2282950); details: HepG2 Attagene CIS-FACTORIAL M06 internal marker reporter; actives raise or lower the signal
Procedure, shortened: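 HepG2 cells transiently transfected with cis-regulated multiple reporter transcription units were exposed to chemical for 24 h; reporter mRNA was quantified by RT-PCR, 6-FAM primer labelling, HpaI digestion and capillary electrophoresis, fitted bidirectionally against DMSO.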

[3] = biological target: Hypoxia-inducible factor 1-alpha (Homo sapiens) (UniProt Q16665); assay: ATG_HIF1a_CIS: Attagene CIS-FACTORIAL HepG2 Assay for human Hypoxia Inducible Factor 1 (HIF1A) (AID 2282951); details: HepG2 Attagene cis-factorial HIF1a reporter transcription; actives raise or lower the signal
Procedure, shortened: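 Endogenous-TF cis reporter readout, human HepG2 cells, 24 h incubation; mRNA detected via RT-PCR and capillary electrophoresis fluorescence; DMSO-normalised bidirectional fitting.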

[4] = biological target: Hepatocyte nuclear factor 6 (Homo sapiens) (UniProt Q9UBC0); assay: ATG_HNF6_CIS: Attagene CIS-FACTORIAL HepG2 Assay for human Hepatocyte Nuclear Factor 6 (HNF6) (AID 2282952); details: HepG2 Attagene cis-factorial HNF6 reporter transcription; actives raise or lower the signal
Procedure, shortened: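 Endogenous factor activity read in transiently transfected HepG2 via promoter-regulated reporter transcripts. RNA harvested 24 h post-dosing, reverse-transcribed, PCR-amplified, FAM-labelled, HpaI-digested and resolved by capillary electrophoresis; fitted in both directions against DMSO.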

[5] = biological target: Heat shock factor protein 1 (Homo sapiens) (UniProt Q00613); assay: ATG_HSE_CIS: Attagene CIS-FACTORIAL HepG2 Assay for human Heat Shock Transcription Factor 1 (HSE) (AID 2282953); details: HepG2 HSE cis-reporter, Attagene RNA transcription; actives raise or lower the signal
Procedure, shortened: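 HepG2 cells transiently transfected with multiple reporter transcription units under cis-regulatory promoter control, measuring endogenous transcription factor activity. After 24 h chemical exposure, reporter mRNA quantified by RT-PCR, fluorescent labelling, HpaI digestion and capillary electrophoresis; bidirectional fit versus DMSO.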

[6] = ATG_MRE_CIS: Attagene CIS-FACTORIAL HepG2 Assay for human Metal Responsive Element (MRE) (AID 2282954); details: HepG2 MRE cis-reporter transcription, Attagene multiplex; actives raise or lower the signal
Procedure, shortened: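 Endogenous MRE-dependent transcription read as reporter mRNA in transiently transfected human HepG2 cells at 24 h. RNA reverse-transcribed, PCR-amplified, labelled and resolved by capillary electrophoresis; gain or loss relative to DMSO.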

[7] = ATG_PBREM_CIS: Attagene CIS-FACTORIAL HepG2 Assay for human Phenobarbital-responsive Enhancer Module (PBREM) (AID 2282955); details: HepG2 PBREM cis-reporter, Attagene multiplexed transcription; actives raise or lower the signal
Procedure, shortened: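 Readout: reporter mRNA, fluorescent RT-PCR fragments separated by capillary electrophoresis. System: HepG2 transiently transfected with cis-regulated reporter units. Exposure: 24 h. Analysis: bidirectional, DMSO baseline.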

[8] = biological target: Paired box protein Pax-6 (Homo sapiens) (UniProt P26367); assay: ATG_Pax6_CIS: Attagene CIS-FACTORIAL HepG2 Assay for human Paired Box 6 (PAX6) (AID 2282956); details: HepG2 CIS-FACTORIAL PAX6 reporter transcription, RNA readout; actives raise or lower the signal
Procedure, shortened: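 Values derive from bidirectional curve fitting of reporter mRNA signal relative to DMSO. HepG2 cells bearing transfected cis-regulated MRTUs were exposed for 24 h; transcripts were read by RT-PCR and capillary electrophoresis.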

[9] = ATG_PXRE_CIS: Attagene CIS-FACTORIAL HepG2 Assay for human Pregnane X Receptor Element (PXRE) (AID 2282957); details: HepG2 Attagene CIS-FACTORIAL PXRE reporter, mRNA; actives raise or lower the signal
Procedure, shortened: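 Reporter transcripts under endogenous PXR-responsive cis-regulation quantified from total RNA of transfected HepG2 cells 24 h post-dosing, via RT-PCR with fluorescent primer extension and capillary electrophoresis. Gain or loss of signal fitted against DMSO baseline.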

[10] = ATG_PPRE_CIS: Attagene CIS-FACTORIAL HepG2 Assay for human Peroxisome Proliferator-activated Response Element (PPRE) (AID 2282958); details: HepG2 PPRE cis-element reporter, Attagene transcription factor profiling; actives raise or lower the signal
Procedure, shortened: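 After human HepG2 hepatoma cells were transiently transfected with cis-promoter reporter constructs, they were exposed to test chemicals for 24 hours. Reporter RNA was then reverse-transcribed, PCR-amplified, FAM-labeled, HpaI-digested and quantified by capillary electrophoresis.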

[11] = ATG_RORE_CIS: Attagene CIS-FACTORIAL HepG2 Assay for human RAR-related Orphan Receptor Element (RORE) (AID 2282959); details: HepG2 Attagene cis-factorial RORE reporter, mRNA; actives raise or lower the signal
Procedure, shortened: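 Measured here: transcript induction of a cis-regulated reporter in HepG2 cells transiently transfected via FuGene 6. After 24 h, RNA was processed by RT-PCR and fluorescent capillary electrophoresis; DMSO defined baseline activity.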

[12] = ATG_Sox_CIS: Attagene CIS-FACTORIAL HepG2 Assay for human SRY-box transcription factor (SOX) (AID 2282960); details: HepG2 Attagene cis-factorial SOX reporter, mRNA; actives raise or lower the signal
Procedure, shortened: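 Using transiently transfected HepG2 cells, reporter transcription driven by cis elements was assessed 24 h after dosing. Signal was fluorescence of capillary-separated RT-PCR products, with DMSO defining baseline activity.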

[13] = biological target: Transcription factor Sp1 (Homo sapiens) (UniProt P08047); assay: ATG_Sp1_CIS: Attagene CIS-FACTORIAL HepG2 Assay for human Specificity Protein 1 (Sp1) (AID 2282961); details: HepG2 Sp1 cis-reporter transcription, actives raise or lower the signal
Procedure, shortened: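 After transient transfection of HepG2 cells with cis-promoter reporter units and 24 h chemical treatment, reporter transcripts were quantified by RT-PCR and capillary electrophoresis fluorescence. Gain- and loss-of-signal fitted against DMSO.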

[14] = ATG_SREBP_CIS: Attagene CIS-FACTORIAL HepG2 Assay for human Sterol Regulatory Element Binding (SREBP) (AID 2282962); details: HepG2 Attagene cis-factorial SREBP reporter, mRNA; actives raise or lower the signal
Procedure, shortened: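 Values derive from bidirectional curve fitting with DMSO as baseline. The underlying measurement is reporter mRNA from cis-element-regulated units in transiently transfected HepG2, quantified by RT-PCR and capillary electrophoresis after 24 h exposure.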

[15] = biological target: Signal transducer and activator of transcription 3 (Homo sapiens) (UniProt P40763); assay: ATG_STAT3_CIS: Attagene CIS-FACTORIAL HepG2 Assay for human Signal Transducer and Activator of Transcription 3 (STAT3) (AID 2282963); details: HepG2, Attagene cis-factorial STAT3 reporter transcription; actives raise or lower the signal
Procedure, shortened: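 Readout is reporter transcript quantified by RT-PCR and capillary electrophoresis, with 6-FAM primer extension and HpaI digestion. Total RNA is taken 24 h after dosing transiently transfected HepG2 carrying cis-regulated reporter units. Bidirectional fit against DMSO.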

[16] = ATG_TA_CIS: Attagene CIS-FACTORIAL HepG2 Assay for human TA Basal Promoter (AID 2282964); details: HepG2 Attagene CIS-factorial TA basal promoter reporter; actives raise or lower the signal
Procedure, shortened: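 HepG2 cells transiently transfected with multiplexed cis-promoter reporter units, dosed 24 h. Reporter mRNA measured by RT-PCR, 6-FAM labelling, HpaI digestion and capillary electrophoresis; bidirectional fit versus DMSO baseline, serving as background control.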

[17] = ATG_TCF_b_cat_CIS: Attagene CIS-FACTORIAL HepG2 Assay for human T-Cell-Factor with beta-catenin (TCF/b-cat) (AID 2282965); details: HepG2 TCF/beta-catenin cis-reporter transcription, actives raise or lower the signal
Procedure, shortened: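 Endogenous transcription factor activity is captured through cis-promoter reporter constructs transiently introduced into human HepG2 liver cells. Induced reporter mRNA is measured after 24 h and fitted bidirectionally relative to DMSO.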

[18] = ATG_TAL_CIS: Attagene CIS-FACTORIAL HepG2 Assay for human TAL Basal Promoter (AID 2282966); details: HepG2 Attagene cis-factorial TAL promoter reporter; actives raise or lower the signal;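 also: background control endpoint measuring basal TAL promoter reporter mRNA not a specific factor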
Procedure, shortened: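 Background-control endpoint: basal TAL promoter reporter transcripts in transiently transfected HepG2, measured 24 h after dosing. Read-out by RT-PCR with fluorescent primer extension and capillary electrophoresis; gain or loss of signal fitted relative to DMSO.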

[19] = ATG_TGFb_CIS: Attagene CIS-FACTORIAL HepG2 Assay for human Transforming Growth Factor (TGF) (AID 2282967); details: HepG2 Attagene CIS TGFb reporter, mRNA transcription; actives raise or lower the signal
Procedure, shortened: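 HepG2 cells transiently transfected with cis-promoter-driven multiplexed reporter units; 24 h compound exposure. Reporter mRNA measured by RT-PCR, 6-FAM labeling, HpaI digestion and capillary electrophoresis; bidirectional fit versus DMSO baseline.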

[20] = ATG_ISRE_CIS: Attagene CIS-FACTORIAL HepG2 Assay for human Interferon Regulatory Factor 1 (IRF1) binding to an Interferon-Stimulated Response Element (ISRE) (AID 2282948); details: HepG2 ISRE cis-reporter (Attagene), mRNA transcription readout; actives raise or lower the signal
Procedure, shortened: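 Signal reflects induction or loss of ISRE-linked reporter mRNA in transiently transfected HepG2 cells after a 24 h treatment, detected by fluorescent RT-PCR fragments on capillary electrophoresis and normalised to DMSO.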

Measured: AC50

Chain of Transcription factor Sp1 (Homo sapiens) (P08047 whole entry, looked up): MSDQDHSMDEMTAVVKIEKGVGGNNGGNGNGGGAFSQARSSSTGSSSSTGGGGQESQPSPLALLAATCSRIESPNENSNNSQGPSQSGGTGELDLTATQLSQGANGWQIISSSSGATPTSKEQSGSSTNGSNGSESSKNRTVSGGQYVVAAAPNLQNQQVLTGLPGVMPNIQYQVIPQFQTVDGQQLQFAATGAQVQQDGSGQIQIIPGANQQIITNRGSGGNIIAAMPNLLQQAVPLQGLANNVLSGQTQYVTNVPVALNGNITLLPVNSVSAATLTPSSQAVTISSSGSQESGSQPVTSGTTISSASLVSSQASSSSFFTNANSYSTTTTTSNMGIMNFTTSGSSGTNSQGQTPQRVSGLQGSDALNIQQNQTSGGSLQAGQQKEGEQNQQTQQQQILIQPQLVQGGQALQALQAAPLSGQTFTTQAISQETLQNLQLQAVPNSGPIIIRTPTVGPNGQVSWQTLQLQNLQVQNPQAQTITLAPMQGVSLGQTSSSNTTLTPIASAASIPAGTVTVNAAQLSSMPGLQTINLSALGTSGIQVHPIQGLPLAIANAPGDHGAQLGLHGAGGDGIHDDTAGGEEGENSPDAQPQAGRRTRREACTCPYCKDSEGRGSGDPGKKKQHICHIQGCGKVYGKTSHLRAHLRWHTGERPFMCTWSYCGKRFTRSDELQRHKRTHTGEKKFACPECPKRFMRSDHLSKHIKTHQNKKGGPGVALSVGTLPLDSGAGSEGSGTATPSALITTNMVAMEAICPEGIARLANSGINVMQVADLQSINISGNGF
Chain of Paired box protein Pax-6 (Homo sapiens) (P26367 whole entry, looked up): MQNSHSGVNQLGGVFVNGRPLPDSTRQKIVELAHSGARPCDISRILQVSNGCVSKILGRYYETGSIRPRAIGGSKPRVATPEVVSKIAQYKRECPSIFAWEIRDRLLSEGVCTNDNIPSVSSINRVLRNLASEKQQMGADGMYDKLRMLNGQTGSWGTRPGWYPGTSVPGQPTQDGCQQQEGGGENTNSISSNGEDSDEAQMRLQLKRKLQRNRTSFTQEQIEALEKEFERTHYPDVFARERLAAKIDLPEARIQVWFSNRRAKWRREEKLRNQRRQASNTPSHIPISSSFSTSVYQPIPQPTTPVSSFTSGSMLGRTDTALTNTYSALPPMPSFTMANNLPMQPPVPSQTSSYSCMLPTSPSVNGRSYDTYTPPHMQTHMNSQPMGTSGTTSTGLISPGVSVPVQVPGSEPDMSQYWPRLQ
Chain of Heat shock factor protein 1 (Homo sapiens) (Q00613 whole entry, looked up): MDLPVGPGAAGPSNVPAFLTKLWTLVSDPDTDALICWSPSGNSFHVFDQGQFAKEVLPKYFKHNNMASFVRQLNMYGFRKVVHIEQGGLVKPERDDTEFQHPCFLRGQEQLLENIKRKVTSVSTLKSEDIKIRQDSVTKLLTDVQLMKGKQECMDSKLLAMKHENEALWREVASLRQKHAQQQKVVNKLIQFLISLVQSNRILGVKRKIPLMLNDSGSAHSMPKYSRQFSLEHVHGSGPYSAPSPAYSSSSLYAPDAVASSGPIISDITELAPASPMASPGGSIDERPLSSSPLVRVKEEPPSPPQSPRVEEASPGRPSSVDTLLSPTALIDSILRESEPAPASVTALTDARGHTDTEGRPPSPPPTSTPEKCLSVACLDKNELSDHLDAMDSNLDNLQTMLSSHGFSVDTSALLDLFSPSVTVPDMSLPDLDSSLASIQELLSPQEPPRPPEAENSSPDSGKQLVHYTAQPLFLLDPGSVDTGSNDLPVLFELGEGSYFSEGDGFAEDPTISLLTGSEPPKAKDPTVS
Chain of Hepatocyte nuclear factor 6 (Homo sapiens) (Q9UBC0 whole entry, looked up): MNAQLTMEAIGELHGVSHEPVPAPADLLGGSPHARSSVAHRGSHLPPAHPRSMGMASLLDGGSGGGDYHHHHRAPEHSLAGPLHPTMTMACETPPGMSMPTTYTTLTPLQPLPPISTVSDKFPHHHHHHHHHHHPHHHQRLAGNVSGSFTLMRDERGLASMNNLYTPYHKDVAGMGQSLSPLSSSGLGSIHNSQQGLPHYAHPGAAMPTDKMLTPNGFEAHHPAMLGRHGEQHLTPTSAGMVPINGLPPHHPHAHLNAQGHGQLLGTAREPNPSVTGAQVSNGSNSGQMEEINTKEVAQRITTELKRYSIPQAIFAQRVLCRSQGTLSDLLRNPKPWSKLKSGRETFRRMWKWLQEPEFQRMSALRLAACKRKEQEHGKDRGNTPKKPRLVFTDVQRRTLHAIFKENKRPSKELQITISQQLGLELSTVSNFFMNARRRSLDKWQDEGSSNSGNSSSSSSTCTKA
Chain of Signal transducer and activator of transcription 3 (Homo sapiens) (P40763 whole entry, looked up): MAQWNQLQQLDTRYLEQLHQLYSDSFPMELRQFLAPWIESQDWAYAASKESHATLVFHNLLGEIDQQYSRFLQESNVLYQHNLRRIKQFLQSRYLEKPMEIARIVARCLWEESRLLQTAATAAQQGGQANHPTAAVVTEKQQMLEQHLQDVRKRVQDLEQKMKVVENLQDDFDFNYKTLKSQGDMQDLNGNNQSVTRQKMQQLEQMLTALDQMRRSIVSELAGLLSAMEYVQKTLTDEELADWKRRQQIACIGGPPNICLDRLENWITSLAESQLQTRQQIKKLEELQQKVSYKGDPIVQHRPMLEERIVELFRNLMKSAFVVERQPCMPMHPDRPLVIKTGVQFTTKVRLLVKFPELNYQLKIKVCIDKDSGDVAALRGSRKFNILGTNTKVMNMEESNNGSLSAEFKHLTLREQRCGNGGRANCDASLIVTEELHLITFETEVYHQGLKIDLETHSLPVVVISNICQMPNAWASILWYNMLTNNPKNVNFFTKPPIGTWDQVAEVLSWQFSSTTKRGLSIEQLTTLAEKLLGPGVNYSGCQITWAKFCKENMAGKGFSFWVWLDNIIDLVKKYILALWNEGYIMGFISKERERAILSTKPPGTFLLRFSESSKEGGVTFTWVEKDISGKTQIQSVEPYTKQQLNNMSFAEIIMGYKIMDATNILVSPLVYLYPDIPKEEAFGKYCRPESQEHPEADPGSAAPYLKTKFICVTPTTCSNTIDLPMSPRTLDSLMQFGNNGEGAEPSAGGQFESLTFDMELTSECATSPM
Chain of Hypoxia-inducible factor 1-alpha (Homo sapiens) (Q16665 whole entry, looked up): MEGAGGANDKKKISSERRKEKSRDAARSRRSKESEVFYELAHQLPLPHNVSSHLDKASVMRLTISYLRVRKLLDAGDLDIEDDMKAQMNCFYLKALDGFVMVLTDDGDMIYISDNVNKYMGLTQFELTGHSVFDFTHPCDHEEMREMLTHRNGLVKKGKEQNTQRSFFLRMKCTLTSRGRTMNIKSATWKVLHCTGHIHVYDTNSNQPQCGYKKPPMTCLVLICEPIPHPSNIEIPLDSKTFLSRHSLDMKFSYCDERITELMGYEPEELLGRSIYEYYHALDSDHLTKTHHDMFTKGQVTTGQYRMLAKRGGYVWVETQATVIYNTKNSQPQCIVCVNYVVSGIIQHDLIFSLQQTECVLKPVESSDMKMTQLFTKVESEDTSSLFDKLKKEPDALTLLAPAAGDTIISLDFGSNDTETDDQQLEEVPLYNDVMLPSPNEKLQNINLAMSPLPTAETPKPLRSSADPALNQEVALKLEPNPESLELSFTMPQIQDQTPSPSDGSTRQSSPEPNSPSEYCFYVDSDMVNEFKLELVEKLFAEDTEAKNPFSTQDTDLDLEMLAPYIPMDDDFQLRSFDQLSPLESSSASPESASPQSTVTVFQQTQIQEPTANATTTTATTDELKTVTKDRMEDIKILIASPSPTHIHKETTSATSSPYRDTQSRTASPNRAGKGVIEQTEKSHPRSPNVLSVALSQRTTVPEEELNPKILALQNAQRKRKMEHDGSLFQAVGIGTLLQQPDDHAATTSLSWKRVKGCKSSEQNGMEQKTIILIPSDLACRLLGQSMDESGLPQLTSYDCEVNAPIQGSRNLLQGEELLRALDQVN

Fc1cccc(Cl)c1CCl
active: [5] 159 µM | [8] 73.9 µM | [12] 100 µM | [13] 65.3 µM | [17] 100 µM
not listed: [20]
inactive: all other assays above

Nc1nc(=S)[nH][nH]1
not listed: [7] | [19] | [20]
inactive: all other assays above

C=CCCl
active: [9] 100 µM
not listed: [20]
inactive: all other assays above

CCOC(=O)C(SP(=S)(OC)OC)c1ccccc1 (stereo unspecified)
active: [6] 37.3 µM | [9] 1.77 µM
not listed: [4] | [10] | [20]
inactive: all other assays above

CN(CCCC(O)c1cccnc1)N=O (stereo unspecified)
not listed: [7] | [20]
inactive: all other assays above

O=C(CCl)NCO
active: [19] 0.765 µM
not listed: [13] | [18] | [20]
inactive: all other assays above

CC(c1ccc(O)cc1)c1ccc(O)cc1
active: [5] 168 µM | [6] 100 µM | [9] 27.6 µM
not listed: [10] | [16] | [17] | [20]
inactive: all other assays above

CN(N=O)C(N)=O
not listed: [5] | [8] | [10] | [20]
inactive: all other assays above

O=[N+]([O-])c1c2ccccc2cc2ccccc12
active: [9] 3.8 µM
not listed: [8] | [10] | [16] | [17] | [20]
inactive: all other assays above

C[C@H]1C(=O)O[C@@H]2CCN3CC=C(COC(=O)[C@](C)(O)[C@]1(C)O)[C@H]23
not listed: [3] | [4] | [7]
inactive: all other assays above

CCC[CH2][Sn]([CH2]CCC)([CH2]CCC)[CH2]CCC
active: [5] 17.1 µM | [8] 11.1 µM | [9] 18.3 µM | [12] 11.1 µM | [13] 9.76 µM | [14] 2.82 µM | [15] 11.1 µM | [17] 15.3 µM
not listed: [7] | [10] | [16] | [20]
inactive: all other assays above

COC(=O)c1cc(Oc2ccc(Cl)cc2Cl)ccc1[N+](=O)[O-]
active: [3] 21.3 µM | [6] 17.9 µM | [7] 11.8 µM | [9] 5.12 µM | [10] 10.2 µM | [11] 16.6 µM | [16] 27.1 µM | [19] 66.8 µM
not listed: [20]
inactive: all other assays above

C[N+](C)(C)Cc1ccccc1
not listed: [7] | [10] | [11] | [17] | [20]
inactive: all other assays above
